From PubChem BioAssay (NCI)
The panel holds about 79,000 compounds, 15% with a hit somewhere; the sample as a whole holds those more often. Calls of active or inactive are those of the source. Rule as the data show it: active = growth inhibition above about 70%; inactive = the rest.

What was measured:
[1] = NCI Yeast Anticancer Drug Screen. Data for the wt1 strain (AID 149);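 also: 0% = growth of vehicle-treated wt1 cultures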; conditions: S. cerevisiae wt1 strain (SPY 50644) growth inhibition, hits give high values
Method in brief: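 Yeast wt1 strain exposed to compounds; growth inhibition measured relative to vehicle-treated controls.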

[2] = NCI Yeast Anticancer Drug Screen. Data for the rad50EPP+ strain (AID 151);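 also: 0% = growth of vehicle-treated control cultures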; conditions: S. cerevisiae rad50 mutant strain, hits give high values
Method in brief: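 Compounds were applied to the rad50EPP+ yeast strain, which bears a defined DNA repair alteration, and growth inhibition was determined relative to vehicle-treated cultures.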

[3] = NCI Yeast Anticancer Drug Screen. Data for the mgt1 strain (AID 153); conditions: S. cerevisiae mgt1 mutant growth inhibition, hits give high values
Method in brief: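 Strain: mgt1 yeast, one of a set carrying defined DNA damage repair or cell cycle control alterations. Compound-treated growth compared with vehicle.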

[4] = NCI Yeast Anticancer Drug Screen. Data for the rad50 strain (AID 155);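 also: 0% = growth of vehicle-only cultures of the same strain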; conditions: S. cerevisiae rad50 strain growth inhibition, hits give high values
Method in brief: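 Yeast carrying a defined DNA repair defect were exposed to test compounds, and growth was compared with vehicle-treated controls to give percent inhibition.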

[5] = NCI Yeast Anticancer Drug Screen. Data for the mec2-1 strain (AID 157); conditions: S. cerevisiae mec2-1 strain, hits give high values
Method in brief: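 Strain: mec2-1 (DNA repair/cell cycle alteration). Compound exposure, then growth measured; inhibition expressed relative to vehicle.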

[6] = NCI Yeast Anticancer Drug Screen. Data for the rad14 strain (AID 159);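 also: 0% = growth of vehicle-treated control cultures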; conditions: S. cerevisiae rad14 strain growth inhibition, hits give high values
Method in brief: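 Yeast cells carrying a defined DNA-repair defect were exposed to compounds, and growth inhibition was calculated relative to vehicle-treated control cultures.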

[7] = NCI Yeast Anticancer Drug Screen. Data for the sgs1 mgt1 strain (AID 161);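 also: 0% = growth of cultures given vehicle only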; conditions: S. cerevisiae sgs1 mgt1 strain, hits give high values
Method in brief: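 Test agents were incubated with a DNA-repair-mutant yeast strain. Growth was then read and compared against vehicle-treated controls.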

[8] = NCI Yeast Anticancer Drug Screen. Data for the CLN2oe strain (AID 163);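 also: 0% = growth of vehicle-only control cultures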; conditions: S. cerevisiae CLN2oe strain, hits give high values
Method in brief: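 Growth of a genetically modified yeast strain is measured after compound exposure and compared with cultures given vehicle alone.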

[9] = NCI Yeast Anticancer Drug Screen. Data for the cln2 rad14 strain (AID 165);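 also: 0% = growth equal to vehicle treated cultures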; conditions: S. cerevisiae cln2 rad14 strain, hits give high values
Method in brief: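 Compounds are applied to the cln2 rad14 yeast strain, and growth is then compared with that of vehicle-treated cultures to give inhibition.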

[10] = NCI Yeast Anticancer Drug Screen. Data for the bub3 strain (AID 167); conditions: S. cerevisiae bub3 mutant strain, hits give high values
Method in brief: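 Compounds were applied to a genetically altered yeast strain carrying a cell-cycle control defect. Growth inhibition was scored against vehicle-treated controls.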

[11] = NCI Yeast Anticancer Drug Screen. Data for the wt2 strain (AID 169);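 also: 0% = growth of vehicle-treated yeast cultures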; conditions: S. cerevisiae wt2 strain growth inhibition, hits give high values
Method in brief: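 This strain belongs to a panel of yeast strains with defined genetic alterations in DNA damage repair or cell cycle control. Compounds are applied, and growth inhibition is measured against vehicle-treated cultures.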

[12] = NCI Yeast Anticancer Drug Screen. Data for the mlh1 strain (AID 171);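 also: 0% = growth of vehicle-treated control cultures of the same strain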; conditions: S. cerevisiae mlh1 strain growth inhibition, hits give high values
Method in brief: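 Growth of the mutant yeast strain after compound exposure, expressed as inhibition relative to vehicle-only controls.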

[13] = NCI Yeast Anticancer Drug Screen. Data for the sgs1 strain (AID 173);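 also: 0% = growth of vehicle-only control cultures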; conditions: S. cerevisiae sgs1 mutant, hits give high values
Method in brief: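 Growth of a yeast strain bearing a defined genetic alteration is measured after compound treatment. Inhibition is expressed relative to vehicle-only controls.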

[14] = NCI Yeast Anticancer Drug Screen. Data for the mlh1 rad18 strain (AID 175); conditions: S. cerevisiae mlh1 rad18 strain growth inhibition, hits give high values
Method in brief: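 Read-out is yeast growth inhibition, calculated against vehicle-only controls. The compound was applied to a strain engineered with DNA damage repair alterations.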

[15] = NCI Yeast Anticancer Drug Screen. Data for the rad18 strain (AID 177); conditions: S. cerevisiae rad18 mutant growth inhibition, hits give high values
Method in brief: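 Growth of the mutant yeast strain after compound exposure, normalised to vehicle-only cultures.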

[16] = at 5.0 µM (retest, dose inferred, filed as 0.5)
[17] = at 50.0 µM (retest, dose inferred, filed as 5.0)

Measured: growth inhibition

Cc1ccnc(NS(=O)(=O)c2ccc(Nc3c4ccccc4nc4ccccc34)cc2)n1
inactive: [1]; at 1.2 µM 14% | [1]; at 3.7 µM 20% | [1]; at 11.0 µM 21% | [1]; at 33.0 µM 48% | [2]; at 1.2 µM 30% | [2]; at 3.7 µM 41% | [2]; at 11.0 µM 64% | [3]; at 1.2 µM 37% | [3]; at 3.7 µM 33% | [3]; at 11.0 µM 54% | [3]; at 33.0 µM 66% | [4]; at 1.2 µM 50% | [5]; at 1.2 µM 18% | [5]; at 3.7 µM 32% | [5]; [16] 15% | [5]; at 11.0 µM 45% | [6]; at 1.2 µM 10% | [6]; at 3.7 µM 10% | [6]; at 11.0 µM 26% | [6]; at 33.0 µM 58% | [7]; [16] 14% | [8]; at 1.2 µM 13% | [8]; at 3.7 µM 1% | [8]; at 11.0 µM 14% | [8]; at 33.0 µM 39% | [8]; at 100.0 µM 60% | [9]; [16] 17% | [9]; [17] 35% | [9]; at 50.0 µM 35.5% | [10]; at 1.2 µM -12% | [10]; at 3.7 µM -21% | [10]; [16] 26% | [10]; at 11.0 µM -20% | [10]; at 33.0 µM 30% | [10]; [17] 44% | [10]; at 100.0 µM 63% | [11]; at 1.2 µM -10% | [11]; at 3.7 µM -18% | [11]; at 11.0 µM -3% | [11]; at 33.0 µM 44% | [12]; at 1.2 µM 37% | [12]; at 3.7 µM 33% | [12]; at 11.0 µM 54% | [12]; at 33.0 µM 66% | [13]; at 1.2 µM 24% | [13]; at 3.7 µM 26% | [13]; at 11.0 µM 43% | [13]; at 33.0 µM 69% | [14]; [16] 26% | [14]; at 50.0 µM 37.7% | [15]; at 1.2 µM 16% | [15]; at 3.7 µM 19% | [15]; at 11.0 µM 36% | [15]; at 33.0 µM 65%
active: [1]; at 100.0 µM 76% | [2]; at 33.0 µM 73% | [2]; at 100.0 µM 74% | [3]; at 100.0 µM 84% | [4]; at 3.7 µM 79% | [4]; [16] 77% | [4]; at 11.0 µM 90% | [4]; at 33.0 µM 91% | [4]; [17] 90% | [4]; at 50.0 µM 84.8% | [4]; at 100.0 µM 88% | [5]; at 33.0 µM 76% | [5]; [17] 77% | [5]; at 50.0 µM 71.2% | [5]; at 100.0 µM 83% | [6]; at 100.0 µM 81% | [7]; [17] 74% | [7]; at 50.0 µM 77.6% | [10]; at 50.0 µM 76.2% | [11]; at 100.0 µM 74% | [12]; at 100.0 µM 84% | [13]; at 100.0 µM 86% | [14]; [17] 74% | [15]; at 100.0 µM 79%
